“And” between values parts separate entries of the source, which are not always exact repeats. Identical values can stand only once. Out of some 5,500 compounds screened, about 2,000 (36%) were called active. About 18% were inconclusive and are not listed. No stated cut-off is given here; in the data, active means normalized growth mostly below about 0.91 (no sharp cut-off); inconclusive means no clear call, values can overlap the other calls; inactive means mostly above about 0.92. Some of the results follow.
Experiment: chemical genetic growth profiling, strain panel (AID 1159580);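 further: tested at 20 µM; growth read once vehicle control cultures reached saturation at 30 °C; 1 = growth at the plate median or of vehicle wells; lower values mean less growth of the strain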
Conditions: growth OD

Measured: normalized growth

O=C(O/N=C1/CCCc2[nH]c3ccccc3c21)c1ccc(Cl)cc1Cl
active: S. cerevisiae deletion strains, locus YAL013W, strain DEP1, hits give low values 0.906 | S. cerevisiae deletion strains, locus YHR030C, strain SLT2, hits give low values 0.426 and 0.762 | S. cerevisiae deletion strains, locus YKL190W, strain CNB1, hits give low values 0.807 | S. cerevisiae deletion strains, locus YLR039C, strain RIC1, hits give low values 0.708 | S. cerevisiae deletion strains, locus YLR085C, strain ARP6, hits give low values 0.55 | S. cerevisiae deletion strains, locus YLR113W, strain HOG1, hits give low values 0.806 | S. cerevisiae deletion strains, locus YLR262C, strain YPT6, hits give low values 0.776 | S. cerevisiae deletion strains, locus YML094W, strain GIM5, hits give low values 0.822 | S. cerevisiae deletion strains, locus YMR263W, strain SAP30, hits give low values 0.893 | S. cerevisiae deletion strains, locus YMR307W, strain GAS1, hits give low values 0.461 | S. cerevisiae deletion strains, locus YNL298W, strain CLA4 (second series), hits give low values 0.796 | S. cerevisiae deletion strains, locus YNR030W, strain Alg12, hits give low values 0.754 | S. cerevisiae deletion strains, locus YPL055C, strain LGE1, hits give low values 0.733 | S. cerevisiae deletion strains, locus YPL241C, strain CIN2, hits give low values 0.843 | S. cerevisiae strains, strain wild type, hits give low values 0.874
inactive: S. cerevisiae deletion strains, locus YAR019C, strain CDC15, hits give low values 0.982 | S. cerevisiae deletion strains, locus YBL105C, strain PKC1, hits give low values 0.984 | S. cerevisiae deletion strains, locus YBR135W, strain CKS1, hits give low values 0.974 | S. cerevisiae deletion strains, locus YBR136W, strain MEC1, hits give low values 0.975 | S. cerevisiae deletion strains, locus YBR160W, strain CDC28, hits give low values 0.98 | S. cerevisiae deletion strains, locus YBR229C, strain ROT2, hits give low values 0.97 | S. cerevisiae deletion strains, locus YCL061C, strain MRC1, hits give low values 0.923 | S. cerevisiae deletion strains, locus YDL017W, strain CDC7, hits give low values 0.974 | S. cerevisiae deletion strains, locus YDL028C, strain MPS1, hits give low values 0.972 | S. cerevisiae deletion strains, locus YDL101C, strain DUN1, hits give low values 0.989 and 1 | S. cerevisiae deletion strains, locus YDL108W, strain KIN28, hits give low values 0.972 | S. cerevisiae deletion strains, locus YDL132W, strain cdc53, hits give low values 0.976 | S. cerevisiae deletion strains, locus YDL134C, strain PPH21, hits give low values 0.968 | S. cerevisiae deletion strains, locus YDL214C, strain PRR2, hits give low values 0.917 | S. cerevisiae deletion strains, locus YDR052C, strain DBF4, hits give low values 0.985 | S. cerevisiae deletion strains, locus YDR054C, strain cdc34, hits give low values 0.984 | S. cerevisiae deletion strains, locus YDR150W, strain NUM1, hits give low values 0.943 | S. cerevisiae deletion strains, locus YDR226W, strain ADK1, hits give low values 0.96 | S. cerevisiae deletion strains, locus YDR477W, strain SNF1, hits give low values 0.91 | S. cerevisiae deletion strains, locus YEL061C, strain CIN8, hits give low values 0.917 | S. cerevisiae deletion strains, locus YER123W, strain YCK3, hits give low values 0.917 | S. cerevisiae deletion strains, locus YER133W, strain GLC7, hits give low values 0.91 | S. cerevisiae deletion strains, locus YFL009W, strain cdc4, hits give low values 0.971 | S. cerevisiae deletion strains, locus YFL029C, strain CAK1, hits give low values 0.98 | S. cerevisiae deletion strains, locus YFR003C, strain YPI1, hits give low values 0.973 | S. cerevisiae deletion strains, locus YFR019W, strain FAB1, hits give low values 0.95 | S. cerevisiae deletion strains, locus YFR028C, strain CDC14, hits give low values 0.977 | S. cerevisiae deletion strains, locus YGR040W, strain KSS1, hits give low values 0.908 | S. cerevisiae deletion strains, locus YGR052W, strain FMP48, hits give low values 0.897 | S. cerevisiae deletion strains, locus YGR078C, strain PAC10, hits give low values 0.962 | S. cerevisiae deletion strains, locus YGR092W, strain DBF2, hits give low values 0.982 | S. cerevisiae deletion strains, locus YGR229C, strain SMI1, hits give low values 0.993 | S. cerevisiae deletion strains, locus YHR079C, strain IRE1, hits give low values 0.988 | S. cerevisiae deletion strains, locus YHR082C, strain KSP1, hits give low values 0.943 | S. cerevisiae deletion strains, locus YHR087W, strain rtc3, hits give low values 0.982 | S. cerevisiae deletion strains, locus YHR205W, strain SCH9, hits give low values 0.961 | S. cerevisiae deletion strains, locus YIL147C, strain SLN1, hits give low values 0.976 | S. cerevisiae deletion strains, locus YJL095W, strain BCK1, hits give low values 0.935 | S. cerevisiae deletion strains, locus YJL128C, strain PBS2, hits give low values 0.921 | S. cerevisiae deletion strains, locus YJL157C, strain FAR1, hits give low values 0.906 | S. cerevisiae deletion strains, locus YJR016C, strain ILV3, hits give low values 0.964 | S. cerevisiae deletion strains, locus YJR043C, strain POL32, hits give low values 0.941 | S. cerevisiae deletion strains, locus YJR066W, strain TOR1 (second series), hits give low values 0.876 | S. cerevisiae deletion strains, locus YJR066W, strain TOR1, hits give low values 0.987 | S. cerevisiae deletion strains, locus YJR075W, strain HOC1, hits give low values 0.895 | S. cerevisiae deletion strains, locus YKL048C, strain ELM1, hits give low values 0.963 | S. cerevisiae deletion strains, locus YKL067W, strain YNK1, hits give low values 0.946 | S. cerevisiae deletion strains, locus YKL101W, strain HSL1, hits give low values 0.935 | S. cerevisiae deletion strains, locus YKL193C, strain SDS22, hits give low values 0.969 | S. cerevisiae deletion strains, locus YKL203C, strain TOR2, hits give low values 0.958 | S. cerevisiae deletion strains, locus YLR058C, strain SHM2 (second series), hits give low values 0.971 | S. cerevisiae deletion strains, locus YLR133W, strain CKI1, hits give low values 0.926 | S. cerevisiae deletion strains, locus YLR403W, strain SFP1, hits give low values 0.931 | S. cerevisiae deletion strains, locus YML070W, strain DAK1, hits give low values 0.914 | S. cerevisiae deletion strains, locus YMR001C, strain CDC5, hits give low values 0.977 | S. cerevisiae deletion strains, locus YMR205C, strain PFK2 (second series), hits give low values 0.935 | S. cerevisiae deletion strains, locus YMR219W, strain ESC1, hits give low values 1.01 | S. cerevisiae deletion strains, locus YMR277W, strain FCP1, hits give low values 0.969 | S. cerevisiae deletion strains, locus YNL006W, strain LST8, hits give low values 0.983 | S. cerevisiae deletion strains, locus YNL020C, strain ARK1, hits give low values 0.921 | S. cerevisiae deletion strains, locus YNL128W, strain TEP1, hits give low values 0.972 | S. cerevisiae deletion strains, locus YNL153C, strain GIM3, hits give low values 0.971 | S. cerevisiae deletion strains, locus YNL161W, strain CBK1, hits give low values 0.971 | S. cerevisiae deletion strains, locus YNL183C, strain NPR1, hits give low values 1 | S. cerevisiae deletion strains, locus YNL207W, strain RIO2, hits give low values 0.976 | S. cerevisiae deletion strains, locus YNL222W, strain SSU72, hits give low values 0.97 | S. cerevisiae deletion strains, locus YNL307C, strain MCK1 (second series), hits give low values 0.937 | S. cerevisiae deletion strains, locus YNL322C, strain KRE1, hits give low values 0.993 | S. cerevisiae deletion strains, locus YOL078W, strain AVO1, hits give low values 0.971 | S. cerevisiae deletion strains, locus YOL136C, strain PFK27, hits give low values 0.917 | S. cerevisiae deletion strains, locus YOR061W, strain CKA2, hits give low values 0.935 | S. cerevisiae deletion strains, locus YOR119C, strain RIO1, hits give low values 0.97 | S. cerevisiae deletion strains, locus YOR231W, strain MKK1, hits give low values 0.939 | S. cerevisiae deletion strains, locus YOR329C, strain SCD5, hits give low values 0.972 | S. cerevisiae deletion strains, locus YPL031C, strain PHO85, hits give low values 0.9 | S. cerevisiae deletion strains, locus YPL153C, strain RAD53, hits give low values 0.918 | S. cerevisiae deletion strains, locus YPL204W, strain HRR25, hits give low values 0.912 | S. cerevisiae deletion strains, locus YPL209C, strain IPL1, hits give low values 0.977 | S. cerevisiae deletion strains, locus YPL256C, strain CLN2, hits give low values 0.882 | S. cerevisiae deletion strains, locus YPR025C, strain CCL1, hits give low values 0.979 | S. cerevisiae deletion strains, locus YPR106W, strain ISR1, hits give low values 0.979 | S. cerevisiae deletion strains, locus YPR111W, strain DBF20, hits give low values 0.972 | S. cerevisiae deletion strains, locus YPR135W, strain CTF4, hits give low values 0.681 | S. cerevisiae deletion strains, strain NNK1, hits give low values 0.975 | S. cerevisiae deletion strains, strain TSCII, hits give low values 0.972
